{"source": "paper PMC11062922", "about": "(Nature Chemical Biology, 2023)", "parameters_in_all_cases": "species or system human, MV4-11 + K-562 + COLO205 + SK-N-BE2 + OVCAR-8", "key": {"ADCK3": {"test_system": "ADCK3", "conditions": "read-out: apparent Kd; compound concentrations:100 nM and 1000 nM (sheet 'Samples'); n = 1"}, "BTK": {"test_system": "BTK", "conditions": "read-out: apparent Kd, n = 1"}, "JAK2": {"test_system": "JAK2", "conditions": "read-out: apparent Kd; compound concentrations:100 nM and 1000 nM (sheet 'Samples'); n = 1"}, "PIK3C3": {"test_system": "PIK3C3", "conditions": "read-out: apparent Kd; compound concentrations:100 nM and 1000 nM (sheet 'Samples'); n = 1"}, "TEC": {"test_system": "TEC", "conditions": "read-out: apparent Kd; compound concentrations:100 nM and 1000 nM (sheet 'Samples'); n = 1"}, "ZAK": {"test_system": "ZAK", "conditions": "read-out: apparent Kd; compound concentrations:100 nM and 1000 nM (sheet 'Samples'); n = 1"}, "ADCK1": {"test_system": "ADCK1", "conditions": "read-out: apparent Kd; compound concentrations:100 nM and 1000 nM (sheet 'Samples'); n = 1"}, "AKT1": {"test_system": "AKT1", "conditions": "read-out: apparent Kd; compound concentrations:100 nM and 1000 nM (sheet 'Samples'); n = 1"}, "ATR": {"test_system": "ATR", "conditions": "read-out: apparent Kd; compound concentrations:100 nM and 1000 nM (sheet 'Samples'); n = 1"}, "AURKA": {"test_system": "AURKA", "conditions": "read-out: apparent Kd; compound concentrations:100 nM and 1000 nM (sheet 'Samples'); n = 1"}, "CDK9": {"test_system": "CDK9", "conditions": "read-out: apparent Kd; compound concentrations:100 nM and 1000 nM (sheet 'Samples'); n = 1"}, "CLK1": {"test_system": "CLK1", "conditions": "read-out: apparent Kd; compound concentrations:100 nM and 1000 nM (sheet 'Samples'); n = 1"}, "CLK4": {"test_system": "CLK4", "conditions": "read-out: apparent Kd; compound concentrations:100 nM and 1000 nM (sheet 'Samples'); n = 1"}, "CSNK1A1": {"test_system": "CSNK1A1", "conditions": "read-out: apparent Kd; compound concentrations:100 nM and 1000 nM (sheet 'Samples'); n = 1"}, "CSNK1E": {"test_system": "CSNK1E", "conditions": "read-out: apparent Kd; compound concentrations:100 nM and 1000 nM (sheet 'Samples'); n = 1"}, "CSNK1G1": {"test_system": "CSNK1G1", "conditions": "read-out: apparent Kd; compound concentrations:100 nM and 1000 nM (sheet 'Samples'); n = 1"}, "CSNK1G3": {"test_system": "CSNK1G3", "conditions": "read-out: apparent Kd; compound concentrations:100 nM and 1000 nM (sheet 'Samples'); n = 1"}, "DDX3X;DDX3Y": {"test_system": "DDX3X;DDX3Y", "conditions": "read-out: apparent Kd; compound concentrations:100 nM and 1000 nM (sheet 'Samples'); n = 1"}, "EPHB3": {"test_system": "EPHB3", "conditions": "read-out: apparent Kd; compound concentrations:100 nM and 1000 nM (sheet 'Samples'); n = 1"}, "GRK6": {"test_system": "GRK6", "conditions": "read-out: apparent Kd; compound concentrations:100 nM and 1000 nM (sheet 'Samples'); n = 1"}, "HSP90B1": {"test_system": "HSP90B1", "conditions": "read-out: apparent Kd; compound concentrations:100 nM and 1000 nM (sheet 'Samples'); n = 1"}, "LYN": {"test_system": "LYN", "conditions": "read-out: apparent Kd; compound concentrations:100 nM and 1000 nM (sheet 'Samples'); n = 1"}, "MAP2K1": {"test_system": "MAP2K1", "conditions": "read-out: apparent Kd; compound concentrations:100 nM and 1000 nM (sheet 'Samples'); n = 1"}, "MAP2K2": {"test_system": "MAP2K2", "conditions": "read-out: apparent Kd; compound concentrations:100 nM and 1000 nM (sheet 'Samples'); n = 1"}, "MAPK1": {"test_system": "MAPK1", "conditions": "read-out: apparent Kd; compound concentrations:100 nM and 1000 nM (sheet 'Samples'); n = 1"}, "MAPK3": {"test_system": "MAPK3", "conditions": "read-out: apparent Kd; compound concentrations:100 nM and 1000 nM (sheet 'Samples'); n = 1"}, "MCM5": {"test_system": "MCM5", "conditions": "read-out: apparent Kd; compound concentrations:100 nM and 1000 nM (sheet 'Samples'); n = 1"}, "MET": {"test_system": "MET", "conditions": "read-out: apparent Kd; compound concentrations:100 nM and 1000 nM (sheet 'Samples'); n = 1"}, "OPA1": {"test_system": "OPA1", "conditions": "read-out: apparent Kd; compound concentrations:100 nM and 1000 nM (sheet 'Samples'); n = 1"}, "PHKG2": {"test_system": "PHKG2", "conditions": "read-out: apparent Kd; compound concentrations:100 nM and 1000 nM (sheet 'Samples'); n = 1"}, "PI4KA": {"test_system": "PI4KA", "conditions": "read-out: apparent Kd; compound concentrations:100 nM and 1000 nM (sheet 'Samples'); n = 1"}, "PI4KB": {"test_system": "PI4KB", "conditions": "read-out: apparent Kd; compound concentrations:100 nM and 1000 nM (sheet 'Samples'); n = 1"}, "PIK3CA": {"test_system": "PIK3CA", "conditions": "read-out: apparent Kd; compound concentrations:100 nM and 1000 nM (sheet 'Samples'); n = 1"}, "PIK3CB": {"test_system": "PIK3CB", "conditions": "read-out: apparent Kd; compound concentrations:100 nM and 1000 nM (sheet 'Samples'); n = 1"}, "PIM1": {"test_system": "PIM1", "conditions": "read-out: apparent Kd; compound concentrations:100 nM and 1000 nM (sheet 'Samples'); n = 1"}}, "note": "Read-outs that look alike come from different tables or passages of the source."}
{"smiles": "Nc1nc(-c2ccc3c(N)n[nH]c3c2)cc(N2CCC[C@@H](C(=O)Nc3ccccc3)C2)n1.Nc1nc(-c2ccc3c(N)n[nH]c3c2)cc(N2CCC[C@@H](C(=O)Nc3ccccc3)C2)n1.O=C(O)C(F)(F)F.O=C(O)C(F)(F)F", "note": "[GSK2288359A]", "values": [{"measurement": "potency estimated from few doses", "setting": "ADCK3", "value": 1100, "unit": "nM"}]}
{"smiles": "C=CC(=O)Nc1cc(-n2c(=O)ccc3cnc4ccc(-c5ccc(NS(C)(=O)=O)cc5)cc4c32)ccc1C", "note": "[BMX-IN-1]", "values": [{"measurement": "potency estimated from few doses", "setting": "ADCK3", "value": 1160, "unit": "nM"}, {"measurement": "potency estimated from few doses", "setting": "BTK; compound concentrations: 100 nM and 1000 nM (sheet 'Samples'), CATDS: 0.33731493843611998", "value": 186, "unit": "nM"}, {"measurement": "potency estimated from few doses", "setting": "JAK2", "value": 466, "unit": "nM"}, {"measurement": "potency estimated from few doses", "setting": "PIK3C3", "value": 1530, "unit": "nM"}, {"measurement": "potency estimated from few doses", "setting": "TEC", "value": 540, "unit": "nM"}, {"measurement": "potency estimated from few doses", "setting": "ZAK", "value": 782, "unit": "nM"}]}
{"smiles": "Cc1cnc(Nc2ccc(F)cc2Cl)nc1-c1c[nH]c(C(=O)N[C@H](CO)c2cccc(Cl)c2)c1", "note": "[Vertex11e]", "values": [{"measurement": "potency estimated from few doses", "setting": "ADCK1", "value": 1210, "unit": "nM"}, {"measurement": "potency estimated from few doses", "setting": "AKT1", "value": 1200, "unit": "nM"}, {"measurement": "potency estimated from few doses", "setting": "ATR", "value": 890, "unit": "nM"}, {"measurement": "potency estimated from few doses", "setting": "AURKA", "value": 745, "unit": "nM"}, {"measurement": "potency estimated from few doses", "setting": "BTK; compound concentrations:100 nM and 1000 nM (sheet 'Samples')", "value": 880, "unit": "nM"}, {"measurement": "potency estimated from few doses", "setting": "CDK9", "value": 1810, "unit": "nM"}, {"measurement": "potency estimated from few doses", "setting": "CLK1", "value": 1150, "unit": "nM"}, {"measurement": "potency estimated from few doses", "setting": "CLK4", "value": 1250, "unit": "nM"}, {"measurement": "potency estimated from few doses", "setting": "CSNK1A1", "value": 969, "unit": "nM"}, {"measurement": "potency estimated from few doses", "setting": "CSNK1E", "value": 1220, "unit": "nM"}, {"measurement": "potency estimated from few doses", "setting": "CSNK1G1", "value": 2060, "unit": "nM"}, {"measurement": "potency estimated from few doses", "setting": "CSNK1G3", "value": 1230, "unit": "nM"}, {"measurement": "potency estimated from few doses", "setting": "DDX3X;DDX3Y", "value": 1220, "unit": "nM"}, {"measurement": "potency estimated from few doses", "setting": "EPHB3", "value": 2330, "unit": "nM"}, {"measurement": "potency estimated from few doses", "setting": "GRK6", "value": 1290, "unit": "nM"}, {"measurement": "potency estimated from few doses", "setting": "HSP90B1", "value": 1070, "unit": "nM"}, {"measurement": "potency estimated from few doses", "setting": "LYN", "value": 1320, "unit": "nM"}, {"measurement": "potency estimated from few doses", "setting": "MAP2K1", "value": 1350, "unit": "nM"}, {"measurement": "potency estimated from few doses", "setting": "MAP2K2", "value": 1430, "unit": "nM"}, {"measurement": "potency estimated from few doses", "setting": "MAPK1", "value": 44.9, "unit": "nM"}, {"measurement": "potency estimated from few doses", "setting": "MAPK3", "value": 77.8, "unit": "nM"}, {"measurement": "potency estimated from few doses", "setting": "MCM5", "value": 1270, "unit": "nM"}, {"measurement": "potency estimated from few doses", "setting": "MET", "value": 2320, "unit": "nM"}, {"measurement": "potency estimated from few doses", "setting": "OPA1", "value": 802, "unit": "nM"}, {"measurement": "potency estimated from few doses", "setting": "PHKG2", "value": 2480, "unit": "nM"}, {"measurement": "potency estimated from few doses", "setting": "PI4KA", "value": 1380, "unit": "nM"}, {"measurement": "potency estimated from few doses", "setting": "PI4KB", "value": 59.2, "unit": "nM"}, {"measurement": "potency estimated from few doses", "setting": "PIK3CA", "value": 142, "unit": "nM"}, {"measurement": "potency estimated from few doses", "setting": "PIK3CB", "value": 851, "unit": "nM"}, {"measurement": "potency estimated from few doses", "setting": "PIM1", "value": 939, "unit": "nM"}]}
